The source of these data is the supplement of paper PMC11732987, “Enantioselective OTUD7B fragment discovery through chemoproteomics screening and high-throughput optimisation” (Communications Chemistry, 2025).

Assay in all cases: log2 ratio of Biotin-Ahx-Ub-VS probe labelling (fragment/DMSO); higher = less target engagement (more negative = stronger competition), active = hit call of the paper (q ≤ 0.05, log2 ratio ≤ -1)
Common to all, as to conditions: compound concentration: 200 uM; treatment time: 3 h

Experiment [1] addresses T1, OTUD6B (UniProt Q8N6M0).
T1 sequence (whole entry): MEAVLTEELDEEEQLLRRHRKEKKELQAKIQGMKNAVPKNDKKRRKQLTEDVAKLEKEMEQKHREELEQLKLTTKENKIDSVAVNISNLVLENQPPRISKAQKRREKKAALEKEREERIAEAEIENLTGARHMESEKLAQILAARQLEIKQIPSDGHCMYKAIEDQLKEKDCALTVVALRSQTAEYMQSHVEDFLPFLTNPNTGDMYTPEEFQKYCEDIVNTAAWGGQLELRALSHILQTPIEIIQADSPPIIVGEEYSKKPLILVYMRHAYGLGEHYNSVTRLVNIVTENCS
The procedure, abridged: (§1)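 Triplicate samples of HEK293T lysate, 495 µg each, received fragment at 200 µM or vehicle for 3 h, followed by Biotin-Ahx-Ub-VS (0.5 µM final) for 1 h. After NeutrAvidin enrichment of labelled DUBs and LysC/trypsin digestion, peptides were run by diaPASEF LC-MS/MS. The values are average log2 fragment/vehicle ratios from global-median-normalised Spectronaut label-free quantities, tested by unpaired t-test on proteins having ≥2 unique peptides.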

For experiment [2], the target named is T2, OTUD7B (UniProt Q6GQQ9).
T2 sequence (whole entry): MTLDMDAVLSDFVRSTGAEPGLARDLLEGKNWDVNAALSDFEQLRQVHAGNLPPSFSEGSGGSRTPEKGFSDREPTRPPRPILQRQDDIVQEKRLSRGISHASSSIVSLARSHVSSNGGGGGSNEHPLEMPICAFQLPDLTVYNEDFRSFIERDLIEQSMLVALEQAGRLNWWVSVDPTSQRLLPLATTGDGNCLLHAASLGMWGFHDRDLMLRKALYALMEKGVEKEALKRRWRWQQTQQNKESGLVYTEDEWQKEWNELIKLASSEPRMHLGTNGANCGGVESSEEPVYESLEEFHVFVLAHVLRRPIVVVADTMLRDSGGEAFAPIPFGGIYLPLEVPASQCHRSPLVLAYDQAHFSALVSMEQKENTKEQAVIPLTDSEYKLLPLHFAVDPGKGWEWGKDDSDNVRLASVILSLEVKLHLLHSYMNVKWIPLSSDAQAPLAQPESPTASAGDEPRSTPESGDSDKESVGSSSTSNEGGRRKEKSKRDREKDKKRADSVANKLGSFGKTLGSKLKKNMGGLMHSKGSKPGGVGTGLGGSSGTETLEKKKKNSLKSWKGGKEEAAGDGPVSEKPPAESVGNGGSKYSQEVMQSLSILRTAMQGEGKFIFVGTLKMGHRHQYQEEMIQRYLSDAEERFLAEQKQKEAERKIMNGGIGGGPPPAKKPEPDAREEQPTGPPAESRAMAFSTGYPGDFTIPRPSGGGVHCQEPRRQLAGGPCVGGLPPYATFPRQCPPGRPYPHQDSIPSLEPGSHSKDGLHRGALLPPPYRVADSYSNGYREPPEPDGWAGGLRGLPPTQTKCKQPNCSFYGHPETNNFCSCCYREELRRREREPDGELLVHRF
In a few lines: as §1

For experiment [3], the target named is PRPF8 (UniProt Q6P2Q9). The procedure, abridged:
as §1

The target in experiment [4] is T3, PSMD7 (UniProt P51665).
T3 sequence (whole entry): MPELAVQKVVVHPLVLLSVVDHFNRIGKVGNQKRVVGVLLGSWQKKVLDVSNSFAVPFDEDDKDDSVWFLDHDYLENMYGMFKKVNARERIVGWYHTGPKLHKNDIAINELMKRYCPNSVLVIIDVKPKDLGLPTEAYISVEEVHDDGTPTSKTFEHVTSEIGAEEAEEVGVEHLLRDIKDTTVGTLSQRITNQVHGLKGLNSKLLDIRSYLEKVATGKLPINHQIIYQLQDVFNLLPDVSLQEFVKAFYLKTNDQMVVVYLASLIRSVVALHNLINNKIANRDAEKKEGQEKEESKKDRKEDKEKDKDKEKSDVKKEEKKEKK
In a few lines:
as §1

Experiment [5] deals with UCHL1 (UniProt P09936). The procedure, abridged: as §1
In experiment [6] the target is T4, UCHL3 (UniProt P15374).
T4 sequence (whole entry): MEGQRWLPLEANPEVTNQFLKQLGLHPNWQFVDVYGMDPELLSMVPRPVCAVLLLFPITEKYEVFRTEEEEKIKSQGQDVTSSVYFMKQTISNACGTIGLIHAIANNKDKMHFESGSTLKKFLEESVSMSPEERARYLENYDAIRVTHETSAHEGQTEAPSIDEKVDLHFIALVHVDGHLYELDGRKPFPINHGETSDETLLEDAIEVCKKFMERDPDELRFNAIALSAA
In a few lines: as §1

The target in experiment [7] is T5, UCHL5 (UniProt Q9Y5K5).
T5 sequence (whole entry): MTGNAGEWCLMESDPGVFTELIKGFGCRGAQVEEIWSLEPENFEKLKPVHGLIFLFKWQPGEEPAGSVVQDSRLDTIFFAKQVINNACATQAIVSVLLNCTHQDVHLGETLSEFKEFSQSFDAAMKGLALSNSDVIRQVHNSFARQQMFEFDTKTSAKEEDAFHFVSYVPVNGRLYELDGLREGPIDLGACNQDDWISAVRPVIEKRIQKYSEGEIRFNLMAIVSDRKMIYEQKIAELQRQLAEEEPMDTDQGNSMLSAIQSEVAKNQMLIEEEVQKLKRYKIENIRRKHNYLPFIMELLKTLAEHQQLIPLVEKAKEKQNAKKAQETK
The procedure, abridged: as §1

The target in experiment [8] is USP10 (UniProt Q14694). The procedure, abridged:
as §1

The target in experiment [9] is T6, USP15 (UniProt Q9Y4E8).
T6 sequence (whole entry): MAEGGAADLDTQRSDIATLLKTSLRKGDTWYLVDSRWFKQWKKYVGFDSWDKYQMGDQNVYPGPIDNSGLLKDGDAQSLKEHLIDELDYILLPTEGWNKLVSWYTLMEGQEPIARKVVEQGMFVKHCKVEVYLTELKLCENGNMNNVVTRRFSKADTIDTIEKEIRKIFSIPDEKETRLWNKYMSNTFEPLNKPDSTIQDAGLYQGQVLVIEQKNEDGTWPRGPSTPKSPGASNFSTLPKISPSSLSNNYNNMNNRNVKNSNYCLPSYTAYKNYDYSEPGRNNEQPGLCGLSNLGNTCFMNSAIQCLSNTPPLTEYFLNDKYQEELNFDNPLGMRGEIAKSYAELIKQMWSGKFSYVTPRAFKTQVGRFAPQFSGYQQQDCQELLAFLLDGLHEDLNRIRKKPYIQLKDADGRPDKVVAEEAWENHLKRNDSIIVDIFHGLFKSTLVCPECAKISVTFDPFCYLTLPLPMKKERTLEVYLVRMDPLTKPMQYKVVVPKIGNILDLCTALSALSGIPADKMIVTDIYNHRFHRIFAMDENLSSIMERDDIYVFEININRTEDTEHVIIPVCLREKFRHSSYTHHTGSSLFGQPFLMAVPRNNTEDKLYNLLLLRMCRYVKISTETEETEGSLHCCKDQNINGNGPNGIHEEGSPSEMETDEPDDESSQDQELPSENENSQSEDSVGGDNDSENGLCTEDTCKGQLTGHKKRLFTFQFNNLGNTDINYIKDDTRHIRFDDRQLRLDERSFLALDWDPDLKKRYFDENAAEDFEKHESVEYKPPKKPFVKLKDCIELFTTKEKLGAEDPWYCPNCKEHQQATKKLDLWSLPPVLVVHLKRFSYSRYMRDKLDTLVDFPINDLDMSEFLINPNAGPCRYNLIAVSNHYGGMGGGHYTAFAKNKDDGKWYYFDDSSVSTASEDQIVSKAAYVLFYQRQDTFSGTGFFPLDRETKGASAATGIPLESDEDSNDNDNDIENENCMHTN
In a few lines: as §1

In experiment [10] the target is USP16 (UniProt Q9Y5T5). In a few lines: as §1

Values without a mark were called inactive.

Chain of UCHL1 (P09936 whole entry, looked up): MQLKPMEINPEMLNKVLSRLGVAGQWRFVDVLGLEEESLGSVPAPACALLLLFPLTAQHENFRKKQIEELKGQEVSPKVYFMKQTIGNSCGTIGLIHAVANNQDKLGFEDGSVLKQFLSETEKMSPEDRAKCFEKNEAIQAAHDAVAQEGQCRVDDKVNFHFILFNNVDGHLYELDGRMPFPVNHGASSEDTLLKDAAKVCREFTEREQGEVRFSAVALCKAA
Chain of USP10 (Q14694 whole entry): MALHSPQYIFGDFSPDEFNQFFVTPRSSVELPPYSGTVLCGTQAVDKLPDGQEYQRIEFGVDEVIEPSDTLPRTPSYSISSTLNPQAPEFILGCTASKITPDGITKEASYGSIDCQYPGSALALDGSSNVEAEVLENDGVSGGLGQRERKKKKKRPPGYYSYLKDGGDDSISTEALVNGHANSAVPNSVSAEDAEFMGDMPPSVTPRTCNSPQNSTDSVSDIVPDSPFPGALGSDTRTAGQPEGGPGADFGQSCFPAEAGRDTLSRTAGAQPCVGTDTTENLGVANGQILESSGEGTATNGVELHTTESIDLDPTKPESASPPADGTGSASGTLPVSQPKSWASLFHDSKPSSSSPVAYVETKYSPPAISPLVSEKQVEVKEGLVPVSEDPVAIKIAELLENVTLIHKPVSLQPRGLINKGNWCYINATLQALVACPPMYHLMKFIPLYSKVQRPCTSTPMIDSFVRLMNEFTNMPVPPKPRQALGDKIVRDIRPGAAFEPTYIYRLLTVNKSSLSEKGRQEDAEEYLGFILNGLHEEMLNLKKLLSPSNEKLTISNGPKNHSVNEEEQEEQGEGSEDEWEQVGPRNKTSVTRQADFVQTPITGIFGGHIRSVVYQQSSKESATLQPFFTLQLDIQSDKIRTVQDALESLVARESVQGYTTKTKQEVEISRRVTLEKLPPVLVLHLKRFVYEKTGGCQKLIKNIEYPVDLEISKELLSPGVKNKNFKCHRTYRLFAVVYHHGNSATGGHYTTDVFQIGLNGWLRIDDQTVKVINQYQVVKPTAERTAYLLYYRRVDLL
Chain of USP16 (Q9Y5T5 whole entry, looked up): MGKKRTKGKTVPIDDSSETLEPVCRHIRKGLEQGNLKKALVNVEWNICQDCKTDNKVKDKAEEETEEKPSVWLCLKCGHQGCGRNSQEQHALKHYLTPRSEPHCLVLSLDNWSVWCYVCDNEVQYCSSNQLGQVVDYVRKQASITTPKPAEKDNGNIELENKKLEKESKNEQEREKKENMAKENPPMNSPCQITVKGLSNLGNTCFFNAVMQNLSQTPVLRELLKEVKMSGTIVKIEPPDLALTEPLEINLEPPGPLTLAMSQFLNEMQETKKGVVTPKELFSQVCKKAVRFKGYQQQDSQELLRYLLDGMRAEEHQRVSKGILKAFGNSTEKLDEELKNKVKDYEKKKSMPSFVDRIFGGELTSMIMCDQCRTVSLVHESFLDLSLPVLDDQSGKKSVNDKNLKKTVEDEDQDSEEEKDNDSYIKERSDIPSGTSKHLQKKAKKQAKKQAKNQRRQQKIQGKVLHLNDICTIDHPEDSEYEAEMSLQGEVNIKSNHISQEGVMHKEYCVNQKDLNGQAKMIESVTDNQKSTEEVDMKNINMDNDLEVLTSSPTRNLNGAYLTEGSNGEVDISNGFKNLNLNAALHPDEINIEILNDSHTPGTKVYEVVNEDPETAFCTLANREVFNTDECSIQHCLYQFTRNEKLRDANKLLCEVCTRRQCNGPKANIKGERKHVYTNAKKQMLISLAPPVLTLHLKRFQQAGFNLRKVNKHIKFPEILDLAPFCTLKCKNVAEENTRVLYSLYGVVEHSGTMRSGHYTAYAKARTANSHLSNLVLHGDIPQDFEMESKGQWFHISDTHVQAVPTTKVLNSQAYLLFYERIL

In the case of `Cl.Cn1nccc1C(NC(=O)CCl)c1ccccc1` (stereo not given), the “log2 ratio of Biotin-Ahx-Ub-VS probe labelling” value (“log2 ratio” below) in experiment [1] was -0.147; in experiment [2], -0.872; in experiment [3], 0.0203; in experiment [4] it was -0.597; in experiment [5], -1.03 (active); in experiment [6] it was 0.209. Further, the “log2 ratio” value was -0.353 in [7], -0.0201 in experiment [8], -0.218 in [9] and -0.0928 in [10].
In the case of `O=C(CCl)NCc1cccc(N2CCCC2=O)c1`, the “log2 ratio” value in [1] is 0.058; in [2], -0.585; in experiment [3], -0.0281; in experiment [4], -0.0566; in experiment [5] it was -0.979; in experiment [6] it was 0.302. Besides, the “log2 ratio” value is -0.112 in experiment [7], 0.0755 in experiment [8], 0.049 in [9] and -1 (active) in experiment [10].
Regarding `Cc1ccc(CNC(=O)CCl)nc1C.Cl`, the “log2 ratio” value in experiment [1] is 0.146; in experiment [2], -0.314; in [3], 0.14; in experiment [4] it was -0.305; in experiment [5] it was -1.07 (active); in experiment [6], 0.499. Moreover, the “log2 ratio” value in experiment [7] is -0.0227; in experiment [8] it was -0.0933; in experiment [9] it was 0.144; in experiment [10], 0.174.
For the compound `Cc1ncsc1CCNC(=O)CCl`, the “log2 ratio” value in experiment [1] was 0.143; in [2], -0.157; in experiment [3], 0.116; in experiment [4], 0.433; in [5], -1.31 (active); in experiment [6], 0.292. Moreover, the “log2 ratio” value in experiment [7] was -0.131; in [8], 0.0995; in experiment [9] it was 0.22; in experiment [10] it was 0.106.
Take `NC(=O)C(Cc1ccccc1)NC(=O)CCl` (stereo not given): the “log2 ratio” value was -0.129 in [1]; -0.38 in experiment [2]; -0.0593 in experiment [3]; -0.0419 in experiment [4]; -1.73 (active) in experiment [5]; 0.313 in [6]. Moreover, the “log2 ratio” value in [7] was -0.295; in experiment [8], -0.0595; in experiment [9], -0.0229; in experiment [10] it was 0.0723.
As for `O=C(CCl)Nc1ccccc1C(F)(F)F`, the “log2 ratio” value in experiment [1] was -0.447; in [2], -0.668; in [3], 0.155; in [4], -0.0779; in experiment [5] it was -0.977; in experiment [6], 0.2. Also, the “log2 ratio” value was -0.341 in experiment [7], -0.0659 in experiment [8], -0.122 in experiment [9] and -0.0895 in experiment [10].
Take `O=C(CN1CCN(C(=O)CCl)CC1)Nc1cccc(F)c1`: the “log2 ratio” value in [1] was -0.321; in experiment [2], -0.452; in experiment [3], -0.19; in experiment [4] it was -0.137; in experiment [5], -1.08 (active); in experiment [6], -0.122. Further, the “log2 ratio” value was -0.336 in experiment [7], 0.0386 in [8], -0.225 in [9] and -0.245 in experiment [10].
